Assay results: PubChem BioAssay (NCI)
About 79,000 compounds went through this panel and 15% of them were active in at least one assay; those are over-represented in the sample as a whole. Unmarked numbers belong to inactive results. Calls of active or inactive are those of the source. Rule as the data show it: active = growth inhibition above about 70%; inactive = the rest.

Columns and labels:
[1] = NCI Yeast Anticancer Drug Screen. Data for the rad50 strain (AID 155);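 also: 0% = growth of vehicle-only cultures of the same strain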; conditions: S. cerevisiae rad50 strain growth inhibition; at 50.0 µM; active compounds read high
In short: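 Relative growth inhibition (compound vs vehicle) was measured in yeast with a defined repair-gene alteration.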

[2] = NCI Yeast Anticancer Drug Screen. Data for the mec2-1 strain (AID 157); conditions: S. cerevisiae mec2-1 strain, at 50.0 µM, active compounds read high
In short: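 Growth inhibition is read against vehicle-treated controls after compound exposure of the mec2-1 yeast strain, which is defective in DNA damage repair or cell cycle control.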

[3] = NCI Yeast Anticancer Drug Screen. Data for the sgs1 mgt1 strain (AID 161);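 also: 0% = growth of cultures given vehicle only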; conditions: S. cerevisiae sgs1 mgt1 strain, at 50.0 µM, active compounds read high
In short: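 Growth of a repair-deficient yeast mutant was monitored after compound treatment and expressed as inhibition relative to vehicle-treated cultures.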

[4] = NCI Yeast Anticancer Drug Screen. Data for the cln2 rad14 strain (AID 165);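 also: 0% = growth equal to vehicle treated cultures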; conditions: S. cerevisiae cln2 rad14 strain, at 50.0 µM, active compounds read high
In short: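 Growth inhibition, relative to vehicle-treated controls, is the read-out. The test organism is a yeast strain with defined genetic alterations, cln2 rad14.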

[5] = NCI Yeast Anticancer Drug Screen. Data for the bub3 strain (AID 167); conditions: S. cerevisiae bub3 mutant strain, at 50.0 µM, active compounds read high
In short: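 Screening used yeast with an engineered genetic alteration affecting cell cycle control. Compound-exposed cultures were compared with vehicle cultures, and reduced growth was taken as inhibition.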

[6] = NCI Yeast Anticancer Drug Screen. Data for the mlh1 rad18 strain (AID 175); conditions: S. cerevisiae mlh1 rad18 strain growth inhibition; at 50.0 µM; active compounds read high
In short: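 Cells of a genetically altered yeast strain, deficient in DNA damage repair, were treated with compound. Their growth was then compared with that of vehicle-treated cultures to give inhibition.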

Row | SMILES | growth inhibition [1] | growth inhibition [2] | growth inhibition [3] | growth inhibition [4] | growth inhibition [5] | growth inhibition [6]
1 | Cc1cc(Nc2ccc(O)cc2)nc(Nc2ccc(O)cc2)n1 | -8.25% | -18.4% | -35.3% | -34% | 10.9% | -2.3%
2 | OC(c1ccccc1)C1CC2C=CC1C2 (stereo unspecified) | 10.4% | 3.9% | 3.75% | 3.05% | -2.05% | 2.6%
3 | COC1OC(COS(=O)(=O)c2ccc(C)cc2)C(N(C)C(C)=O)C1OS(=O)(=O)c1ccc(C)cc1 (stereo unspecified) | 8.65% | -8.3% | 16.6% | -2.3% | 2.3% | 0.65%
4 | CC(=O)OC1(C(=O)O)CCCCC1 | 5.8% | 14% | -0.05% | -19.9% | 5.25% | 9.65%
5 | c1ccc(Cn2nnnc2Nc2ccccc2)cc1 | -19.2% | -10.7% | -3.65% | 19.8% | 26.4% | 10.4%
6 | CCCCCCC(C)C(=O)Nc1ccccc1 (stereo unspecified) | 16.7% | -11.8% | 10.7% | 2.75% | -2.95% | -17.1%
7 | CN(C)CCNC(=O)Cn1cnc2cccc([N+](=O)[O-])c2c1=O | 34.5% | 17% | 4.85% | 20.6% | 20.9% | -34.6%
8 | Cc1ccccc1NC(=O)c1ccccc1 | 1.35% | 2.3% | -5.6% | -14.7% | 5.85% | 3.1%
9 | Cc1cc(O)c(C)c(C)c1C | -1.05% | -6.55% | 4.5% | 2.1% | -9.85% | 12.1%
10 | CC(=O)C1C(=O)NC(=O)C1=O (stereo unspecified) | -2.9% | -23.5% | -14.2% | 0.2% | -18.9% | -18.9%
11 | Cn1ccc2c([N+](=O)[O-])cccc2c1=O | 4.1% | 2% | 2.55% | -45.9% | -25.4% | 4.35%
12 | CC(C)(C)OC(=O)Cc1c[nH]c2ccccc12 | -38.2% | -27.1% | -9.45% | -19.1% | -27.6% | -41.1%
13 | C[N+](C)(CCCN1C(=O)c2cccc3c(Br)ccc(c23)C1=O)Cc1ccc(Cl)c(Cl)c1 | 97.8% (active) | 98% (active) | 98.3% (active) | 95.8% (active) | 95.7% (active) | 98% (active)
14 | Clc1ccc(N=C2c3ccccc3CN2c2ccc(Cl)cc2)cc1 | -32.6% | -20.1% | -14.4% | -4.85% | -22.3% | -13.9%
15 | C=CCN(CC=C)CNC(C)=O | -9.7% | -14.7% | -8.4% | -17% | -7.55% | -10.8%
16 | CC(Cl)CNC(=O)Nc1cccc2c1CCCC2 (stereo unspecified) | 3.45% | 10.2% | -1.9% | -48.6% | -22.2% | -1.4%
17 | Cc1ccc2cccc(OCC(=O)O)c2n1 | 5.7% | 13.4% | 6.1% | 3.45% | -8.45% | 13.3%
18 | C(=N/n1nnc(-c2ccccc2)n1)/c1ccccc1 | -2.4% | -10.1% | -3% | -44.1% | -5.3% | -6.05%
19 | Cc1nnc(N/N=C/c2ccccc2)n1/N=C\c1ccccc1 | 8.05% | 17.1% | -5.8% | 10.2% | 4.85% | -25.4%
20 | N#CC(NC(=O)NCCCl)c1ccccc1 (stereo unspecified) | -8.8% | -12.2% | -1.4% | -41.1% | 11.4% | 2.6%
21 | O=C(NN1C(=O)C(Cl)C1c1cccc([N+](=O)[O-])c1)c1ccccc1O (stereo unspecified) | -17.4% | -26.1% | -37.5% | 1.1% | -27.1% | -25.1%

Row | SMILES | growth inhibition [1] | growth inhibition [2] | growth inhibition [3] | growth inhibition [4] | growth inhibition [5] | growth inhibition [6]
22 | COC(=O)c1cc(C)nc(Cl)c1C(=O)O | 1.55% | 4.95% | -2.2% | 0% | -2.05% | -5.9%
23 | O=C(O)C(Sc1ccccc1)c1ccccc1 (stereo unspecified) | 0.8% | -8.2% | -0.05% | -32.4% | -21.9% | -21.6%
24 | C=C(C)c1ccc2c(c1)C(=O)C[C@@H]1[C@](C)(C#N)CCC[C@]21C | -19.9% | -16.3% | 32.2% | -52% | 46.9% | -33.9%
25 | O=S1(=O)c2ccccc2N(O)C2=NCCN21 | -50.1% | -46.7% | -65.8% | -6.35% | -30.9% | -33.9%
26 | CCC(C)(C)c1ccc(OCCO)cc1 | -29.2% | -29.4% | -20.8% | -12.9% | -19.2% | -23.4%
27 | O=C(C(=Cc1ccc(F)cc1)C(=O)c1ccccc1)c1ccccc1 | 1.75% | 6.2% | -12% | 5.95% | 3.35% | 26.6%
28 | COC(=O)C(=[N+]=[N-])C(=O)c1ccccc1 | 10.1% | 1.05% | -1.3% | 4.65% | -3.6% | 6.9%
29 | CC(SC(C)C(=O)N/N=C/C=C\c1ccccc1)C(=O)N/N=C\C=C\c1ccccc1 (stereo unspecified) | 15.1% | 5% | 1.05% | 7.8% | 4.05% | 33.7%
30 | CN(C)NC(=S)Nc1ccccc1 | -5.05% | -0.65% | -11.8% | -36% | -1.7% | -6.15%
31 | O=C(O)CNC(=O)C(Cc1ccccc1)NC(=O)CNC(=O)C(CSC(c1ccccc1)c1ccccc1)NC(=O)C(CSC(c1ccccc1)(c1ccccc1)c1ccccc1)N1C(=O)c2ccccc2C1=O (stereo unspecified) | 1.5% | 14.1% | -3.7% | -17.9% | -7.05% | 11%
32 | CC(C)(C)[Si](C)(C)OCCC1CC2(S(=O)(=O)C3=CC=C=C=C3)ON1CC2S(=O)(=O)c1ccccc1 (stereo unspecified) | 6.8% | -6.2% | -1.45% | -23.9% | -20.4% | 17.1%
33 | CCCC(O)C(C)(C)[N+](=O)[O-] (stereo unspecified) | 60.9% | 5.45% | 12.9% | -2.85% | 8% | 9.95%
34 | OC[C@@H](O)[C@H]1NC[C@@H](O)[C@H]1O | -45.1% | -57.1% | -50.1% | 7.7% | -26.1% | -17.9%
35 | O=Cc1cc2c(cc1Cl)OCO2 | -3.3% | -8.05% | -13.8% | 14.8% | -8.4% | -2%
36 | Cc1cc2[nH]c3c(C#N)c(O)c(C(C)C)c(=O)n3c2cc1C | -1.05% | 7.8% | 11.6% | 1.35% | 10.8% | 11.2%
37 | N#CC(=O)Nc1cccc(Cl)c1 | -13.1% | -8.05% | -16.4% | -19.7% | -3.05% | -0.15%
38 | CC(C)=C1CCC(CN(C)C)C1=O (stereo unspecified) | 30.4% | 4.7% | 35% | 5.35% | -18.9% | 7.55%
39 | OCCSCc1ccccc1 | 29.6% | 0.3% | -6.1% | 7.2% | -13.7% | -1.3%
40 | COC(=O)c1c(C(=O)OC)c2ccccn2c1-c1cc(OC)c(Br)c(=O)o1 | -0.2% | -17.8% | -7.6% | -18.9% | -4.15% | -105%
41 | O=C(NC(=S)Nc1ccc([N+](=O)[O-])cc1Cl)c1ccccc1F | 14.2% | 6.1% | 20.1% | 21.9% | 24.1% | 20.1%
